Hits are enriched below; roughly 2.4% of the tested compounds scored in any of these assays.
D2 ag-1: Beta-Arrestin HTS for Positive Allosteric Modulators of the Human D2 Dopamine Receptor: Agonists; 360,000 tested, 0.084% active; AID 624465, 2012; activation, % (no concentration beside the values); DiscoveRx PathHunter D2 beta-arrestin, luminescence, 90 min; 100% = 57 uM dopamine signal; D(2) dopamine receptor (Homo sapiens), P14416; in the data active = activation above about 40%; inconclusive = between about 15% and that limit
Target sequence (P14416 whole entry, looked up): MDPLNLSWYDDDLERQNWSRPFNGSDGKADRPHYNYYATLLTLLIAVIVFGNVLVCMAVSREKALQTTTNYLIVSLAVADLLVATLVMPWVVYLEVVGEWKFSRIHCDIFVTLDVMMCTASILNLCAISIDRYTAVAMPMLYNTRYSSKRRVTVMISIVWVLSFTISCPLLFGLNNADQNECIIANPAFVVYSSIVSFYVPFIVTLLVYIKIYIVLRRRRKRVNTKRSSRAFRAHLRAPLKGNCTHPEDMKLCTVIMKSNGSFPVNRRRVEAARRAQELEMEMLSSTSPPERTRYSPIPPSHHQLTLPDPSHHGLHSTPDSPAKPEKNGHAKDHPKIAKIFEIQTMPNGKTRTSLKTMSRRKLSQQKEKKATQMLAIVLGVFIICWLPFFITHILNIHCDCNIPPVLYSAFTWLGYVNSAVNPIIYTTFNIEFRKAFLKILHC
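DiscoveRx PathHunter D2 beta-arrestin cells (2,100/well) attached overnight, then compound-stimulated 90 min at 37 C in HBSS/10 mM HEPES/0.1% Tween-20 buffer; beta-galactosidase complementation read by luminescence after 1 h at ambient temperature. Dopamine 57 uM final (EC100) as control.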
D2 antagonist: HTS Assay for Allosteric Antagonists of the Human D2 Dopamine Receptor: Primary Screen for Antagonists. AID 485344, 2010. D(2) dopamine receptor (Homo sapiens), P14416. HEK293 TREx D2 cells, calcium flux, dopamine EC80. 340,000 tested, 2% active. inhibition, % at 10 µM; in the data active = inhibition above about 30%; inactive = below that, where a call was filed
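Measurement of antagonist activity uses fluorescent calcium dye in inducible HEK293 T-REx D2 cells: 10 s baseline, compound addition with 180 s read, EC80 dopamine addition with a further 180 s read.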
D2 PAM-1: HTS Assay for Positive Allosteric Modulators of the Human D2 Dopamine Receptor: Primary Screen for Potentiators; 340,000 tested, 0.34% active; HEK293 T-REx D2, calcium flux, EC20 dopamine potentiation; AID 485347, 2010; potentiation, % at 10 µM; D(2) dopamine receptor (Homo sapiens), P14416;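 active = potentiation over 3 SD above the plate norm, cut at about 30% in these data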
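Cells plated with tetracycline inducer and held overnight at 30 C; calcium dye loaded 30–90 min at room temperature; baseline taken, compound added and read 180 s; EC20 dopamine then added and read 180 s.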
D2 PAM-2: Beta-Arrestin HTS for Positive Allosteric Modulators of the Human D2 Dopamine Receptor: Potentiators | DiscoveRx D2 beta-arrestin cells, luminescence, 90 min; 100% = 57 uM dopamine signal | D(2) dopamine receptor (Homo sapiens), P14416 | AID 624464, 2012 | potentiation, % (no concentration beside the values) | 360,000 tested, 0.23% active; in the data active = potentiation above about 50%; inconclusive = mostly about 30% to 49%
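D2 cells co-treated with compound plus 50 nM dopamine (EC20) for 90 min at 37 deg C to detect potentiation. Beta-arrestin recruitment was read as enzyme-fragment luminescence after 1 h at ambient temperature. Full response was set by 57 uM dopamine.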
D2 ag-2: HTS Assay for Allosteric Agonists of the Human D2 Dopamine Receptor: Primary Screen for Agonists | D(2) dopamine receptor (Homo sapiens), P14416 | HEK293 T-REx D2 cells, calcium flux agonist mode | activation, % at 2 µM | 340,000 tested, 0.53% active | AID 485358, 2010;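 active = activation over 3 SD above normal in the single-dose calcium agonist read, cut at about 30% in these data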
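Agonism scored from kinetic calcium signal (1 read/sec, 180 s) following compound pin transfer, after a 10 s baseline. Cells: HEK293 Trex line expressing inducible D2 receptor coupled to calcium, dye-loaded after overnight culture at 30 C.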
Numbers stand for hits; - = inactive; ? = inconclusive; . = no result given.

SMILES	D2 ag-1	D2 antagonist	D2 PAM-1	D2 PAM-2	D2 ag-2
O=C(COC(=O)c1cc(-c2cccs2)nn1-c1ccccc1)Nc1ccc(Cl)c([N+](=O)[O-])c1	-	44	-	-	-
CCOC(=O)C1CCN(C(=O)Cc2c(F)cccc2Cl)CC1	-	31	-	-	-
COc1ccccc1NS(=O)(=O)c1cccc(C(=O)NCC(c2ccco2)N2CCCCC2)c1 (stereo unspecified)	-	-	-	-	-
COCCNC(=S)NC1CC2CCC(C1)N2Cc1ccccc1 (stereo unspecified)	-	-	-	-	-
O=C(Nc1ccc(NC(=O)c2ccc([N+](=O)[O-])o2)cc1Cl)c1ccco1	-	40	-	-	-
Cc1ccc(-c2nc3ccc([N+](=O)[O-])cc3[nH]2)cc1	-	44.5	-	-	-
O=C1/C(=C\c2cc(Cl)c(O)c(Cl)c2)SC(=S)N1Cc1ccccc1	-	69	-	-	-
FC(F)(F)c1nc(-c2ccncc2)ncc1-c1nnnn1-c1ccccc1	-	58.4	-	-	-
O=C(O)CCCCCCCCc1cn(Cc2ccc(C(=O)c3ccccc3)cc2)nn1	-	41.6	-	-	-
Cc1csc2nc(COC(=O)CNC(=O)c3ccccc3Cl)cc(=O)n12	.	.	-	.	-
O=C(Cc1ccccc1)N1CCN(c2ncccn2)CC1	-	-	-	-	-
CC(OC(=O)c1ccc([N+](=O)[O-])o1)C(=O)Nc1nc(-c2ccc(F)c(F)c2)cs1 (stereo unspecified)	-	-	-	66	-
CC(=O)Nc1ccc(NC(=O)C2CCCN(S(=O)(=O)c3ccc(-n4cnnn4)cc3)C2)cc1 (stereo unspecified)	-	-	.	-	-
COc1ccc([N+](=O)[O-])cc1NC(=O)C(C)N1CCCC1 (stereo unspecified)	-	30.7	-	-	-
Cn1c(=O)c2cc(S(=O)(=O)NCCC(=O)N3CC=C(c4ccccc4)CC3)ccc2n(C)c1=O	-	-	-	-	-
CC(=O)c1cccc(NC(=O)c2cccn2-c2nnc(N3CCCCC3)s2)c1	.	.	-	.	-
CS(=O)(=O)N(CCc1ccccc1)CC(=O)N1CCN(Cc2ccc3c(c2)OCO3)CC1	-	44	-	-	-
CC1(C)CC(n2c(NCCO)nc3c(c2=O)C2(CCCC2)Cc2ccccc2-3)CCO1 (stereo unspecified)	-	-	34.2	-	-
Cc1ccccc1CSCCNC(=O)CN(c1ccccc1)S(=O)(=O)N(C)C	.	.	-	.	-
CCN1CCN(CCNC(=O)c2ccc3c(c2)N(Cc2ccc(F)cc2)C(=O)c2ccccc2S3=O)CC1 (stereo unspecified)	-	55	-	-	-
O=C(Cn1c2ncccc2c(=O)n1-c1ccccc1)NCc1ccccc1Cl	.	.	-	.	-
O=c1c2ccccc2nc(-c2ccc([N+](=O)[O-])cc2)n1O	-	-	31	-	-
COc1ccc(OCc2nnc(SCC(=O)Nc3ccc(C)cc3)o2)cc1	-	-	-	-	-
Cc1ccc(C)c(OCC(=O)NCC(C)C)c1C	-	-	-	-	-
CN1CCCCC1CCN1c2ccccc2Sc2ccc(S(C)=O)cc21 (stereo unspecified)	-	96	-	-	-
SMILES	D2 ag-1	D2 antagonist	D2 PAM-1	D2 PAM-2	D2 ag-2
CN(CCC1CCOCC1)C(=O)c1cc(COc2c(F)cccc2F)on1	-	31	-	-	-
CC(=O)NC(CC(=O)OCC(=O)N1c2ccccc2NC(=O)C1(C)C)c1ccccc1 (stereo unspecified)	-	52	-	-	-
CCS(=O)(=O)c1ccc(O)c(NC(=O)/C=C/c2ccccc2)c1	-	-	-	-	-
CCCNC(=O)CS(=O)(=O)Cc1nc(-c2ccccc2C)oc1C	-	40	-	-	-
COc1ccc(S(=O)(=O)N2CCCCC2)cc1NC(=O)Cc1cccs1	-	38	-	-	-
CCN(C(=O)c1cc2c(s1)-c1ccccc1OC2)c1cccc(C(F)(F)F)c1	.	.	-	.	-
CCN(c1ccccc1C)S(=O)(=O)c1cc2c3c(c1)CCN3C(=O)CC2	-	.	-	-	.
Cn1c(=O)c2c(ncn2CC2OCCO2)n(C)c1=O	-	32.0	-	-	-
COc1ccc(-c2[nH]ncc2CN2CCN(Cc3cccs3)CC2)cc1F	-	-	-	-	-
Cc1ccccc1C(=O)NCCNc1ccc([N+](=O)[O-])cc1	-	32.8	-	-	-
Fc1ccc(-n2cc(-c3ccccc3)c3c(N4CCOCC4)ncnc32)cc1	?	-	-	-	-
COc1cccc(-n2c(=O)c3c(C)c(C(=O)N(C)C)sc3n(CC(=O)NCC3CCCO3)c2=O)c1 (stereo unspecified)	-	41	-	-	-
CCN1CCN(CCOc2cccc(Cl)c2Cl)CC1	-	-	-	-	-
CCN(CC)C(=O)/C(=C\c1ccncc1)NC(=O)c1ccccc1	-	-	-	-	-
CCc1ccc(-n2nc(CO)c(C(=O)NC)n2)cc1	.	.	-	.	-
Cc1cn2c(=O)cc(COc3ccc(Cl)cc3)nc2s1	.	.	-	.	-
O=C(Nc1cn(-c2ccccc2)nc1-c1ccc(Cl)cc1)c1ccccc1	-	-	-	-	-
CC(C)c1ccc(NC(=O)CN(C)S(=O)(=O)c2ccc3c(c2)n(C)c(=O)c(=O)n3C)cc1	.	.	-	.	-
CCSc1ccc2c(c1)N(CCCN1CCN(C)CC1)c1ccccc1S2	-	83	-	-	-
CCn1c(C)cc(C(=O)CSc2nnnn2C2CCCC2)c1C	-	30	-	-	-
COc1ccc(-n2c(O)c(/C=N/NS(=O)(=O)c3ccc(C)cc3)c3ccccc3c2=O)cc1OC	-	-	-	-	-
CC(C)(C)OC(=O)N1CCC(c2c(C(=O)N3CCN(C(=O)c4ccco4)CC3)cnn2-c2ccccc2)CC1	.	.	-	.	-
Cn1cccc1C(=O)OCC(=O)N1CC(=O)Nc2ccccc21	-	34	-	-	-
O=[N+]([O-])c1ccc(Cl)cc1P(=O)(O)c1cc(Cl)ccc1[N+](=O)[O-]	-	.	.	-	.
O=C1/C(=C/C=C/c2ccco2)SC(=S)N1NS(=O)(=O)c1ccccc1	-	41.7	-	-	-
SMILES	D2 ag-1	D2 antagonist	D2 PAM-1	D2 PAM-2	D2 ag-2
CCCC(c1nnnn1C(C)(C)CC)N(Cc1ccco1)Cc1cc2ccc(OC)cc2[nH]c1=O (stereo unspecified)	-	-	36	-	-
Cc1ccc(-c2ccc([C@H]3[C@H]4C=CC[C@@H](C)[C@@H]4C(=O)N3Cc3ccccc3)c(F)c2)cc1	-	33.2	-	-	-
O=Cc1ccc(OCC(=O)NCC2CCCO2)cc1 (stereo unspecified)	-	30.1	-	-	-
CCOc1ccccc1NC(=O)C(=O)Nc1ccc2nc3n(c(=O)c2c1)CCCCC3	.	.	-	.	-
CS(=O)(=O)N(CC(=O)NCCSCc1cccc(Cl)c1)c1ccc(F)cc1	-	-	-	-	-
O=C(c1ccsc1)N1CCCC(N2CCN(c3cccc(Cl)c3)CC2)C1 (stereo unspecified)	-	-	-	-	-
COc1ccc(CCNC(=O)CN(C)S(=O)(=O)c2cccs2)cc1	-	32.2	-	-	-

Compound activity deposited in PubChem BioAssay by National Center for Advancing Translational Sciences (NCATS).
